EWS-Fli inh: EWS/Fli transcriptional activity inhibition; A673 NR0B1-luciferase reporter, viability-normalised; inhibition, % at 12.6 µM; 350,000 compounds, 0.67% hits;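 active = mean inhibition of at least 50% after viability correction, with every replicate also passing that limit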;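 note: firefly luciferase signal divided by Alamar Blue viability fluorescence both relative to DMSO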
LGR2 antag: Drosophila LGR2 receptor signaling inhibition; HEK293 LGR2, CRE-luciferase, bursicon-stimulated, 4 h; inhibition, % at 9.99 µM; 380,000 compounds, 0.35% hits;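 active = drop in luminescence signal, shown as inhibition above about 50% in the replicate tests, limit read from the data, passing the limit was not always enough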;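 note: agonist challenge used bursicon conditioned medium at about half maximal strength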
TWEAK-Fn14 inh: blocks TWEAK-Fn14 interaction in a reporter cell assay. AID 1159606. inhibition, % at 10 µM. 360,000 compounds, 2% hits. TWEAK-stimulated Fn14 reporter cells, luciferase luminescence, 8 h; in the data active = inhibition above about 50%
EBV LMP1 NFkB: inhibitors of Epstein-Barr LMP1-induced NF-kappaB reporter. LMP1-induced NF-kappaB luciferase reporter cells, luminescence. inhibition, % at 12.5 µM. 350,000 compounds, 0.69% hits; in the data active = inhibition above about 41%;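 note: 0% = neutral control wells and 100% = reference inhibitor control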
PAX8 inh HTS: lowers PAX8-driven luciferase in RMG-I cells; RMG-I TPO-luciferase reporter, SteadyGlo, 24 h; inhibition, % at 12.6 µM; 360,000 compounds, 1.2% hits; AID 652154;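 active = mean replicate inhibition at least 60% with every replicate also reaching 60%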;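 note: luciferase light reporting Pax8 driven TPO promoter activity; plate controls were median of neutral control wells for no effect and mitoxantrone controls for full effect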
TROY signal inh: TROY signaling inhibition; inhibition, % at 10 µM; AID 1347056; 360,000 compounds, 0.98% hits; Q293 LMP1-TROYcd NF-kB luciferase reporter, 4 h;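 active = compounds whose plate-normalised and pattern-corrected inhibition of the luciferase reporter signal at the single screening dose is 50% or more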
* hit, by the source's call; nt = no result given. A selection: hits, their analogues and other compounds. The true share with any hit is near 3.2%.

SMILES	EWS-Fli inh	LGR2 antag	TWEAK-Fn14 inh	EBV LMP1 NFkB	PAX8 inh HTS	TROY signal inh
C[C@@H]1CN([C@H](C)CO)C(=O)c2cc(NC(=O)Cc3ccccc3)ccc2O[C@@H](C)CCCCO[C@H]1CN(C)S(=O)(=O)c1ccc(Cl)cc1	3	-18	nt	nt	30	nt
COc1ccc(CN(C)C[C@H]2OCCCC[C@H](C)Oc3ccc(NC(=O)Nc4ccc(C(F)(F)F)cc4)cc3C(=O)N([C@H](C)CO)C[C@@H]2C)cc1	71*	20	nt	nt	83*	nt
COc1ccc(C(=O)c2ccc(Cl)c([N+](=O)[O-])c2)cc1	48	6	20	4	108*	23
O=C(Nc1ccc(N2CCN(C(=O)c3ccccc3)CC2)c(Cl)c1)c1ccc(Br)o1	-8	89*	38	8	nt	28
CCc1cccc(NC(=O)Cn2cc(C=O)c3ccccc32)c1	16	5	71*	14	10	18
CC(=O)Nc1ccc(Nc2cc(-c3ccccc3)nc3ncnn23)cc1	6	-13	-12	6	27	2
CCCNC(=O)C[C@@H]1CC[C@@H]2[C@H](COC[C@H](O)CN2C(=O)c2ccccn2)O1	1	-17	nt	nt	-8	nt
COc1ccc(C(=O)N/N=C(\C)c2ccccn2)cc1OC	nt	11	-95	27	70*	-25
O=C(Nc1ccc(C(F)(F)F)cc1)N1C[C@@H]2N[C@H](C1)C2c1ccc(-c2cccc(F)c2)cc1 (some centres not stated)	0	-2	nt	nt	88*	nt
CN(C(=O)CN1C(=O)S/C(=C\c2ccccc2Cl)C1=O)C1CCS(=O)(=O)C1 (configuration not stated)	5	3	58*	-6	5	-11
C#Cc1cccc(Nc2nc(NCc3ccccc3)nc3ccsc23)c1	-39	-43	69*	nt	-42	4
CCN(CC(O)Cn1c2ccccc2c2ccccc21)S(=O)(=O)c1ccc(C)cc1 (configuration not stated)	nt	nt	30	-7	3	23
COc1ccccc1-c1cc(C(F)(F)F)nc(S(=O)(=O)CCCC(=O)NC(C)C)n1	nt	nt	39	-4	nt	-5
N#C/C(=C\c1cccc([N+](=O)[O-])c1)c1nnc2n1CCCCC2	nt	20	91*	7	7	82*
COc1ccc(NC(=O)Nc2cccc3c2O[C@H](CN(C)S(=O)(=O)c2ccc(F)cc2)[C@@H](C)CN([C@@H](C)CO)C3=O)cc1	-1	3	nt	nt	18	nt
O=c1nc2s/c(=C\c3ccc(-c4ccccc4[N+](=O)[O-])o3)c(=O)n2nc1-c1ccccc1	8	15	57*	-2	-9	42
O=C(c1ccccn1)N1C[C@@H]2[C@H](c3ccccc31)[C@@H](CO)N2C(=O)C1CCCC1	-2	-2	nt	nt	-13	nt
COc1ccc(C)cc1Nc1c2c(nc3ccccc13)CCC2	53*	-6	0	14	47	35
O=C(NNC(=O)c1cc(-c2cccnc2)nc2ccccc12)Nc1ccc(Cl)cc1	-31	-31	13	-9	-5	52*
O=C(CNc1cccc2ccccc12)N/N=C/c1ccc([N+](=O)[O-])o1	36	19	56*	-6	49	17
O=C(COC(=O)c1ccc(Cl)c(S(=O)(=O)N2CCCCCC2)c1)Nc1ccccc1	-14	nt	23	-15	-19	58*
CO[C@@H]1CN(C)C(=O)c2ccc(NC(=O)c3ccc(-c4ccccc4)cc3)cc2OC[C@H](C)NC[C@@H]1C	14	7	nt	nt	65*	nt
O[C@@H]1CN(CC2CCCCC2)[C@@H](c2ccccc2)C[C@H]1n1cc(C2CC2)nn1	7	18	4	-4	15	-3
Cc1cccc(OC(=O)Nc2ccc(C(=O)O)c(O)c2)c1	-4	9	-6	-2	4	-14
O=C(c1cc(-c2ccc3c(c2)OCO3)on1)N1CCOCC1	nt	nt	77*	62*	nt	36
O=C(c1ccc(CS(=O)Cc2ccccc2Cl)o1)N1CCN(c2cccc(Cl)c2)CC1 (configuration not stated)	6	8	14	70*	9	8
Cc1cc(=O)[nH]c(N/N=C/c2cc(C)n(-c3ccccc3)c2C)n1	-22	-8	25	-2	-97	25
CNC[C@H]1OCCCC[C@H](C)Oc2ccc(NC(=O)CCC(F)(F)F)cc2C(=O)N([C@@H](C)CO)C[C@H]1C	4	-10	nt	nt	-15	nt
